Results taken from PubChem BioAssay.

test system: wheat germ agglutinin (Triticum aestivum), Alexa647-labelled; assay: wheat germ agglutinin binders on compound microarrays, profiling panel, artefact control for SMM control-protein annotation, biochemical, small-molecule microarray, 635/667 nm fluorescence (AID 1140); settings: WGA-A647 binding, 635 nm fluorescence, higher = more signal;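 further: score merges 667 nm feature emission with signal to noise over triplicate slides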

Row | SMILES | composite z-score
1 | C=C(COC)/C(=C/C[C@@H](OC(C)=O)c1cccc(OCCO)c1)c1cc(C(=O)OC)ccc1OC | -1.12
2 | CC(C)(C)OC(=O)CC[C@]1(C(=O)NCCN2CCOCC2)N=C(c2ccc(OCCCO)cc2)O[C@H]1c1ccccc1CN=[N+]=[N-] | 1.31
3 | CC(=O)NCCCC[C@@H]1NC(=O)[C@@H]2C[C@H](C(=O)NCCCCCCN(C)C)[C@H](c3ccc(O)cc3)N2C1=O | 1.25
4 | Cc1ccc(S[C@]2(C(=O)O)CC(=O)N(Cc3ccccc3)[C@@H]2c2ccc(CO)cc2)cc1 | 0.0681
5 | O=C1c2ccccc2[C@](Cc2ccccc2I)(C(=O)NCC(F)(F)F)[C@H](c2ccc(CO)cc2)N1Cc1ccccc1C(F)(F)F | 0.479
6 | O=C1OCCC=C[C@H]2OC34C=CCN(Cc5ccccc5)C(=O)[C@H]3N(CCO)C(=O)[C@@H]4C12 (stereo partly specified) | -2.09
7 | C=CCNC(=O)[C@H]1[C@@H]2C(=O)O[C@@H](c3ccccc3)[C@@H](c3ccccc3)N2[C@@H](c2ccccc2OCCO)[C@]12C(=O)N(C(=O)OCCOC)c1ccc(C#CCC(C(=O)OC)C(=O)OC)cc12 | 1.08
8 | COc1ccc([Si](C)(C)[C@H]2[C@H](CC(=O)N3Cc4ccccc4C[C@H]3CO)O[C@@]3(C(=O)N(Cc4cccc(N5CCOC5=O)c4)c4ccccc43)[C@@H]2C)cc1 | 0.188
9 | CC(C)N1CC=CC23O[C@@H]4/C=C\CCCOC(=O)C4[C@H]2C(=O)N(CCO)[C@@H]3C1=O (stereo partly specified) | -0.505
10 | CC(C)CN1C(=O)[C@@]2(Cc3ccccc31)c1ccccc1C(=O)N(C1CCCCC1)[C@H]2c1ccc(CO)cc1 | -1.14
11 | COc1cccc([C@@H]2[C@@H](C)CC[C@H]3C(=O)N4[C@H](c5cccc(OC)c5)[C@@H](C)CC[C@H]4C(=O)N23)c1 | 0.248
12 | CO[C@H]1COC(=O)[C@H](Cc2ccccc2)NC(=O)CC=C[C@@H](C)[C@H](OC)COC(=O)CC=C[C@@H]1C | -0.12
13 | CO[C@H]1COC(=O)[C@@H](OCc2ccccc2)C=C[C@H](C)[C@@H](OC)COC(=O)[C@H](OCc2ccccc2)C=C[C@@H]1C | -0.244
14 | O=C1O[C@@H](c2ccccc2)[C@@H](c2ccccc2)N2[C@@H](c3ccc(O)cc3)[C@]3(C(=O)Nc4ccccc43)[C@@H](C(=O)N3CCN(c4ncccn4)CC3)[C@H]12 | -0.387
15 | O=C1O[C@@H](c2ccccc2)[C@@H](c2ccccc2)N2[C@@H](c3ccc(O)cc3)[C@]3(C(=O)Nc4ccc(C#CC5(O)CCCCCC5)cc43)[C@@H](C(=O)Nc3nc4ccccc4s3)[C@H]12 | 1.26
16 | C=CC[C@]1(C(N)=O)N=C(c2ccc(OCCCO)cc2)O[C@H]1c1ccccc1CN=[N+]=[N-] | 1.43
17 | COCCOC(=O)N1C(=O)[C@@]2(c3cc(C#CCCO)ccc31)[C@H](C(=O)N1CCCCCCC1)[C@H]1C(=O)O[C@H](c3ccccc3)[C@H](c3ccccc3)N1[C@@H]2c1ccc(O)cc1 | 1.1
18 | C=CCOC(=O)[C@@H]1[C@H]2C(=O)O[C@H](c3ccccc3)[C@H](c3ccccc3)N2[C@H](c2ccc(OCCOC(=O)[C@H]3C[C@H]4C(=O)N5CCC[C@H]5C(=O)N4[C@H]3c3ccc(O)cc3)cc2)[C@@]12C(=O)Nc1ccccc12 | 0.93
19 | CO[C@H]1COC(=O)CC=C[C@@H](C)COC(=O)[C@@H](C)NC(=O)CC=C[C@@H]1C | -0.673
20 | C=CCN1C(=O)[C@@]2(O[C@@H](CCn3cc([C@H](O)c4ccccc4)nn3)[C@H]([Si](C)(C)c3ccc(OC)cc3)[C@H]2C)c2cc(N3CCOC3=O)ccc21 | -0.605
21 | CCCC/C=C/[C@H]([C@@H](O)Cc1ccccc1)N(CC#Cc1ccccc1)Cc1ccccc1Br | -0.788
22 | CCOC(=O)[C@H]1C/C=C/C[C@H](C(=O)OCC)C(=O)O[C@H]2[C@@H](OC)O[C@H](CO)[C@@H](OC(=O)Nc3ccc(Br)cc3)[C@@H]2OC1=O | 1.21
23 | COC(=O)c1c(CC[C@@H](CO)NC(=O)N[C@H](Cn2cc(-c3cncn3C)nn2)C(C)C)oc(C(C)=O)c1C(=O)OC | -0.0889
24 | COc1ccc([Si](C)(C)[C@H]2[C@H](CCO)O[C@@]3(C(=O)N(Cc4ccc(N5CCCCC5=O)cc4)c4ccccc43)[C@@H]2C)cc1 | 1.14
25 | O=C1c2ccccc2[C@](Cc2ccccc2I)(C(=O)O)[C@H](c2ccc(CO)cc2)N1C1CCCCC1 | 1.13
26 | CCCNC(=O)[C@@]1(Sc2ccc(C)cc2)CC(=O)N(Cc2ccccc2Cl)[C@@H]1c1ccc(CO)cc1 | 1.18
